Compound activity from PubChem BioAssay.
Shown are actives, neighbours in structure and some others; about 7.4% of the full set was active somewhere.
NIH3T3 tox: kills NIH 3T3 cells | NIH 3T3 viability, CellTiter-Glo ATP luminescence, 48-72 h | Potency, µM (doses to about 96.7 µM), without a hit: at the highest dose activity change, negative = cytotoxicity, usual class: inhibitors | 94,000 tested, 4.3% active | AID 1345082; note: % is set by controls: 0 for no effect and ±100 for the full control effect; nearly all actives have a fitted effect of over 55% in size
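Viability of NIH 3T3 cells after 48 or 72 hr compound treatment at 37 °C was assessed by CellTiter-Glo, with luminescence imaged following a 10 min room-temperature step.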
hNpr1 antagonist: antagonists of human natriuretic peptide receptor Npr1. P16066. HEK293 hNpr1 GloSensor cGMP, ANP-stimulated luminescence. Potency, µM (titrated, usually from 46.3 µM), for the others: top-dose activity change, negative = inhibition, hits mostly inhibitors. 76,000 tested, 1.6% active; calls by dose curve; note: % is set by controls: 0 for no effect and ±100 for the full control effect; nearly all actives have a fitted effect of over 60% in size
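Compound pre-incubated 30 min at room temperature on GloSensor-loaded HEK293 cells stably carrying hNpr1 and the pGS-40F cGMP biosensor. Stimulation uses hNppA at 0.1 nM final; luminescence is taken at baseline and 20 min post-agonist.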
HEK cytotox: kills HEK 293 cells; HEK 293 viability, ATP luminescence (CellTiter-Glo), 48-72 h; Potency, µM (doses to about 115 µM), without a hit: top-dose activity change, negative = cytotoxicity, hits mostly inhibitors; 94,000 tested, 6.6% active; note: % is set by controls: 0 for no effect and ±100 for the full control effect; nearly all actives have a fitted effect of over 60% in size
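ATP-coupled CellTiter-Glo luminescence served as viability read-out, recorded 10 min after reagent addition at room temperature. HEK 293 cells, 250 cells/well, had been incubated with pintool-transferred compound for 48 or 72 hr at 37 degree Celsius.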
Luciferase inh: inhibitors of firefly (Photinus pyralis) luciferase. AID 1347043. P08659. 76,000 tested, 2.5% active. purified P. pyralis luciferase, luminescence, biochemical. Potency, µM (highest dose often 115 µM), hits mostly inhibitors; note: % is set by controls: 0 for no effect and ±100 for the full control effect; nearly all actives have a fitted effect of over 65% in size
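Luminescence read by CCD imaging after purified firefly luciferase (10nM final) was added to substrate buffer holding 10uM D-luciferin and 10uM ATP, pH 7.5, pre-dosed with compound.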
SNCA expr inhib: inhibitors of alpha-synuclein (SNCA) gene expression; HEK-293 SNCA-luciferase knock-in, luminescence, 24 h; 140,000 tested, 0.17% active; Potency, µM (top dose mostly 57.2 µM), without a hit: at the top dose activity change, negative = inhibition, actives largely listed as inhibitors;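 note: plate controls were DMSO cells for no effect and cell-free wells for full effect; nearly all actives have a fitted effect of over 45% in size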
HEK293 viab: cell viability loss counter-screen; HEK-293-SNCA-luc viability, GF-AFC fluorescence, 24 h; Potency, µM (highest dose often 57.1 µM), inactives show top-dose activity change, negative = cytotoxicity, usual class: cytotoxic; 150,000 tested, 0.12% active;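 note: 0% = DMSO-treated cells and -100% = medium-only wells without cells; nearly all actives have a fitted effect of over 30% in size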
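Cytotoxicity counterscreen: after 24 h compound treatment of genome-edited SNCA-luciferase HEK-293 cells, live-cell protease substrate GF-AFC read by fluorescence after 30 min; activity scaled between DMSO (0%) and medium-only (-100%), curves Hill-fitted.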
Npr1 antag conf: hNpr1 antagonism, confirmation assay. shares compounds with hNpr1 antagonist. HEK293 hNpr1 cGMP GloSensor luminescence, ANP-stimulated. Potency, µM (titrated, usually from 57.6 µM), for inactives: at the top dose activity change, negative = inhibition, hits mostly inhibitors. 1,400 tested, 76% active; calls by dose curve; note: nearly all actives have a fitted effect of over 70% in size
NPR2 antag: antagonizes human Npr2, subtype selectivity check. HEK293 hNpr2 GloSensor cGMP luminescence, CNP-stimulated. 1,400 tested, 67% active. AID 1347046. shares compounds with hNpr1 antagonist. Potency, µM (highest dose often 57.6 µM), for inactives: at the highest dose activity change, negative = inhibition, hits mostly inhibitors; calls by dose curve; note: nearly all actives have a fitted effect of over 70% in size
Target sequence (P20594 whole entry, looked up): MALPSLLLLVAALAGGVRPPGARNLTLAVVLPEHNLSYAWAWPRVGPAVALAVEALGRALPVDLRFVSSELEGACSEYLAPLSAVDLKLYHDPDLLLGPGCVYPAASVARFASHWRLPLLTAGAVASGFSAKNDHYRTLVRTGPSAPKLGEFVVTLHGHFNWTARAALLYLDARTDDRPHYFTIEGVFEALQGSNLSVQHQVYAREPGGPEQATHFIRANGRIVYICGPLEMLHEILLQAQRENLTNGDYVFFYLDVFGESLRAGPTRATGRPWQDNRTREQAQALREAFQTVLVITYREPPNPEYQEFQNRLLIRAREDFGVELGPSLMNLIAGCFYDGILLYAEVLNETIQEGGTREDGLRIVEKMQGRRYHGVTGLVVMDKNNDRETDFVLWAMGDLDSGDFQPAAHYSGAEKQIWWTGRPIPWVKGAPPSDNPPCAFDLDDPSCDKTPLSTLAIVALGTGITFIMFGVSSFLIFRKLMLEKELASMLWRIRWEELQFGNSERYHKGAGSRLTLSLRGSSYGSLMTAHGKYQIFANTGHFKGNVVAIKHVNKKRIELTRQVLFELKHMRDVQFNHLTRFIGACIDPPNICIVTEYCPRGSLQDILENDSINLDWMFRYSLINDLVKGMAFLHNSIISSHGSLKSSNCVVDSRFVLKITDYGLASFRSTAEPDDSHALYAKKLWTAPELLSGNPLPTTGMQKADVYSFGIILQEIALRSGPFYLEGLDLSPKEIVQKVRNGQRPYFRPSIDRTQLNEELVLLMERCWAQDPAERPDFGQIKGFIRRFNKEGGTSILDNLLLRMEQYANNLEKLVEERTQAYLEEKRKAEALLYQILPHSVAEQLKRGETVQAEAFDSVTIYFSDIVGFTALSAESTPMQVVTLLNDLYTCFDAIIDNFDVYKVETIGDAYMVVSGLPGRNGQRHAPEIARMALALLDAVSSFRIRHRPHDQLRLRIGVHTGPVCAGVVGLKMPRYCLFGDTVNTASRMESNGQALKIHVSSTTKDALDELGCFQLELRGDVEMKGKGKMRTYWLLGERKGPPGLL
FLuc counter: counter-screen for Npr1 antagonists: firefly luciferase inhibitors | shares compounds with hNpr1 antagonist | purified FLuc enzyme, luminescence, Km substrate | Potency, µM (top dose mostly 57.6 µM), without a hit: at the highest dose activity change, negative = inhibition, usual class: inhibitors | 1,400 tested, 0.7% active | AID 1347047; note: 0% is about no effect
GloSensor cGMP: counter-screen for Npr1 antagonists: GloSensor control cell line; HEK293 GloSensor cGMP, SNP-stimulated, luminescence; shares compounds with hNpr1 antagonist; 1,400 tested, 69% active; Potency, µM (highest dose often 57.6 µM), for the others: at the highest dose activity change, negative = inhibition, hits mostly inhibitors; AID 1347051; calls by dose curve; note: % is set by controls: 0 for no effect and ±100 for the full control effect; nearly all actives have a fitted effect of over 70% in size
Numbers without * were called inactive; i = inactive; ? = inconclusive; . = no result given; [ ] = dose if it differs, or a comment. Unless noted, calls come from the whole dose curve; as a rule, active = well fitted curve in the direction sought with a large enough effect; inconclusive = small, poorly fitted or top-dose-only effect, or another doubt; inactive = no such curve, though single readings can be large; an effect the other way counts as inactive or inconclusive. Potency is the fitted concentration of half-maximal effect.

SMILES	NIH3T3 tox	hNpr1 antagonist	HEK cytotox	Luciferase inh	SNCA expr inhib	HEK293 viab	Npr1 antag conf	NPR2 antag	FLuc counter	GloSensor cGMP
COc1ccc(C(C)NC(=O)C2CCN(c3cc(C(F)(F)F)ncn3)CC2)cc1 (stereo not given)	?	16µM*	?	i	1%	1%	24µM*	27µM*	2%	22µM*
Cc1cccc(NC(=O)N2CCc3c(C(=O)N(C)Cc4ccco4)cccc32)c1	?	-19%	?	?	2%	-30%	.	.	.	.
COc1ccc(C(=O)NC2CCN(c3cc(-c4ccc(F)cc4)[nH]n3)C2)cc1 (stereo not given)	?	-13%	?	i	26%	-21%	.	.	.	.
COCCN1C[C@H]2COc3ccccc3[C@H]2N(C(=O)c2ccccc2OC)CCC1=O	?	.	-21%	.	.	.	.	.	.	.
COc1ccc(Cl)cc1-c1ccc2c(n1)CN(CCOc1ccccc1)C(=O)CO2	?	22µM*	100µM*	i	-4%[87.6 µM]	-5%[87.6 µM]	35µM*	35µM*	1%[86.2 µM]	31µM*
CCc1cc(N2CCCC(C(=O)c3sccc3C)C2)ncn1 (stereo not given)	-39%	7.1µM*	32µM*	i	-6%	-19%	7.7µM*	12µM*	3%	7.7µM*
O=C(Nc1ccc(F)cc1)c1ccc2c(c1)OCCN(c1ccccc1)C2	?	32µM*	56µM*	i	23%[87.6 µM]	-20%[87.6 µM]	40µM*	40µM*	-14%[86.2 µM]	40µM*
O=C(Nc1ccc(Cl)cc1)c1nc2c(o1)CCN(Cc1cccc(F)c1)CC2	?	7.9µM*	?	i	-10%[87.6 µM]	-17%[87.6 µM]	11µM*	16µM*	-23%[86.2 µM]	11µM*
Oc1ccc(-c2nc(C3CC3)nc3c2CN(CC2CC2)CC3)cc1	?	.	?	.	-23%[87.6 µM]	-14%[87.6 µM]	.	.	.	.
O=C(Cc1ccccc1Cl)N1CCC(Cc2nc(-c3ccc(F)cc3)no2)CC1	?	16µM*	?	i	?	1%	12µM*	15µM*	4%	11µM*
COC(=O)N1CCCC1C(=O)N1CCC(c2nc3ccncc3[nH]2)CC1 (stereo not given)	-8%[138 µM]	.	-3%[172 µM]	.	22%[87.6 µM]	-3%[87.6 µM]	.	.	.	.
COc1ccc(CN2C[C@H](O)C[C@H]2c2nc(-c3ccncc3)no2)cc1	-11%[174 µM]	0%[70.6 µM]	?	i	-13%[87.6 µM]	-6%[87.6 µM]	.	.	.	.
O=C1NC(=NC2CCCC2)C2(CCCN(Cc3ccccc3)C2)N1c1cc(F)cc(F)c1 (stereo not given)	2%	.	-9%	.	-22%	2%	.	.	.	.
CC(C)(C)c1cnc([C@@H]2COCCN2Cc2ccc(C(=O)O)cc2)[nH]1	?	1%[70.6 µM]	-4%[172 µM]	i	5%[87.6 µM]	5%[87.6 µM]	.	.	.	.
Cc1cccc(CC(=O)N2CCCN(c3cc(-c4ccc(Br)cc4)[nH]n3)CC2)c1	32µM*	?	?	i	-10%	-8%	?	24µM*	3%	24µM*
N#Cc1cccc(-c2c(C(=O)NC3CC3)nc3sccn23)c1	i	.	i	.	-5%	-1%	.	.	.	.
C[C@@H]1O[C@@H](O[C@H]2[C@H](O)[C@@H](O)[C@H](OC[C@H]3O[C@@H](OC(=O)[C@]45CCC(C)(C)C[C@H]4C4=CCC6[C@@]7(C)C[C@@H](O)[C@H](O)[C@@](C)(CO)C7[C@H](O)C[C@@]6(C)[C@]4(C)CC5)[C@H](O)[C@@H](O)[C@@H]3O)O[C@@H]2CO)[C@H](O)[C@H](O)[C@H]1O (stereo not given in full)	.	.	.	.	.	-35%[12.5 µM]	.	.	.	.
Fc1ccc(C2Cn3nnc(-c4nc(C5CCCCC5)no4)c3CO2)cc1 (stereo not given)	-26%	?	-9%	i	1%	10%	12µM*	9.7µM*	-1%	-24%
CC(C)N1C[C@@H](COc2ccc(-c3ccccc3)cc2)[C@H](c2ccccc2)S1(=O)=O	-12%	.	?	.	.	.	.	.	.	.
CCc1nc2c(c(-c3ccc(O)cc3)n1)CN(Cc1ccsc1)CC2	-38%	.	-15%	.	8%	14%	.	.	.	.
CN(C(=O)c1cnc2n[nH]c(-c3ccccc3)c2n1)c1ccccc1	?	16µM*	?	i	?	?	31µM*	31µM*	2%[86.2 µM]	20µM*
COc1ccccc1CC(=O)N1CCN(C(=O)c2nnn3c2COC(c2ccc(C)cc2)C3)CC1 (stereo not given)	-33%	10µM*	?	i	-21%	-15%	19µM*	19µM*	2%	15µM*
CCc1ccc(NC(=O)C2CCN(c3cc(C(F)(F)F)ncn3)CC2)cc1	?	7.9µM*	?	i	-10%	0%	11µM*	11µM*	-1%	9.7µM*
C=CCNC(=O)c1coc(COc2ccc3c(c2)C(c2ccc(C)cc2)N(C(=O)C2CC2)CC3)n1 (stereo not given)	?	-20%	?	i	-12%	-4%	.	.	.	.
Oc1cccc(-c2cc3c(cn2)NCCN(Cc2ccccc2)C3)c1	?	3%[70.6 µM]	?	i	31%[87.6 µM]	5%[87.6 µM]	.	.	.	.
COc1cccc(-c2cccc(C(=O)N3CCCC3C(=O)NC3CCCC3)c2)c1 (stereo not given)	-22%	.	-30%	.	9%	-6%[12.5 µM]	.	.	.	.
O=C(N[C@H]1CCN2C(=O)c3cc(-c4ccc(F)cc4F)ccc3NC(=O)[C@H]12)c1cccs1	?	-23%	?	i	-14%	-28%	?	?	?	-23%
